Tgondii IFNg: blocks Toxoplasma gondii growth in the presence of IFN-gamma. Toxoplasma gondii growth in IFN-gamma-treated host cells; stronger effect = lower value. activity change, negative = inhibition, % (test concentration not listed). AID 1259416. hit rate 3.8% among 69,000; in the data active means activity change below about -70%, passing the limit was not always enough;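 further: host cells are HeLa cells infected with Toxoplasma gondii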
The depositor's hits bear a star; i = inactive; ! = a repeat was not active. Shown is part of a subset that was picked to be rich in hits.

SMILES	Tgondii IFNg
COc1ccc(F)cc1CN1CC[C@@](C)(O)[C@@H](Cc2ccccc2)C1	-48.1
CCCCNc1nc(C(=O)OCC)nc2ccccc12	0.6
Cc1ccc(-c2nnc(-c3nc(NC(C)c4ccccc4)c4ccccc4n3)o2)cc1 (stereo unspecified)	-63.4
Cc1ccc(C(=O)N2CCC3(CCC3NC(=O)c3ccn(C)c3)CC2)o1 (stereo unspecified)	-2.5
C[C@@H]1COC(Nc2ccc3ncnc(Nc4ccc(OCc5nccs5)c(Cl)c4)c3c2)=N1	-73.0*
CC(c1cccc(-c2ccc3[nH]c(=O)[nH]c(=O)c3c2)c1)N1CCCC1 (stereo unspecified)	-71.4*
CCCN1C(=O)CCc2cc(NC(=O)c3cc(SC)ccc3Cl)ccc21	11.0
CC(C)C(=O)Nc1ncnc2nc[nH]c12	-51.5
O=c1cc(Nc2cccc(C(F)(F)F)c2)nc[nH]1	-102.8*
c1cnc(N2CCOCC3(CCN(Cc4ccc[nH]4)CC3)C2)nc1	-2.3
C=CCOc1ccc(CNc2ccc3[nH]c(=O)[nH]c3c2)cc1OC	-8.6
OC(CNC1CCC2(CCNCC2)CC1)c1ccccc1Cl (stereo unspecified)	4.6
CN(Cc1ncc[nH]1)C(=O)COc1ccc2c(c1)OCO2	-4.9
CCN1C(=O)N(Cc2cccc(OC)c2)C(=O)C12CCN(Cc1cc3ccccc3s1)CC2	-90.1*
COc1ccc(CC(=O)N2CCC3(CC2)Nc2cc(OC)ccc2-n2cccc23)cc1	51.2
CC(=O)CC1N(C2CCCCCC2)C(=O)C2N(C3CCCCCC3)C(=O)C3CC(=O)OC312 (stereo unspecified)	73.5
O=C(NCCCn1ccnc1)Nc1c[nH]c2cc(Cl)ccc2c1=O	305.5
CSCC1CN(/N=C/c2ccc([N+](=O)[O-])o2)C(=O)O1 (stereo unspecified)	13.9
CCOc1cccc(C2c3[nH]c4ccccc4c3CCN2C(=O)c2ccc3c(c2)OCO3)c1 (stereo unspecified)	i
CC(C)NC(=O)N1CCn2c(CN3CCN(C)CC3)cnc2C1	-4.6
CCOc1ccccc1-c1nc(CN(c2ccccc2OC)S(=O)(=O)c2ccc(C)cc2)c(C)o1	-38.5
C=CCN(Cc1ccco1)Cc1cc2ccccc2n(C)c1=O	9.6
COc1ccc2c(c1)CC/C2=N/OC(=O)c1cc(SC)ccc1Cl	-90.8*
CCOC(=O)c1nc(NCc2ccc(C)cc2)c2ccccc2n1	6.8
Cc1c(C(=O)N2CCCC(c3cnccn3)C2)oc2c(F)cccc12 (stereo unspecified)	-51.2
SMILES	Tgondii IFNg
CN1CCO[C@@H]2CN(C(=O)c3ccc(F)c(F)c3)C[C@@H]2C1	i
CNC(=O)CCN(C)Cc1cc2n(n1)CCNC2	2.7
CN(C)Cc1cc(=O)n2c(n1)CN(Cc1ccoc1)CCC2	27.0
CCN(CC)CCOC(=O)c1ccc(N)cc1	11.6
CCOc1ccc(-c2nc3c(s2)CN(C(=O)Nc2ccc(C)cc2C)CC3)cc1	98.1
OCC1OC(n2cnc3c(NC4CCCC4)ncnc32)C(O)C1O (stereo unspecified)	9.0
COc1ccc(CCN2CN=C(NS(=O)(=O)c3ccc(C)cc3)NC2)cc1OC	-17.7
CCOc1ccccc1N(Cc1nc(-c2ccccc2)oc1C)S(=O)(=O)c1cccs1	-60.1
O=C(COc1ccccc1)N1CCC2(CC1)Nc1ccc(Cl)cc1-n1cccc12	-84.1*
CCCc1cnc(C)nc1-c1cccc2cnccc12	-4.9
CCCNC(=O)c1ccc(-c2nc(CN3CCN(c4ccccc4)CC3)c(C)o2)cc1	60.1
O=C(CN1CCCC(c2nccnc2-n2ccnc2)C1)N1CCOCC1 (stereo unspecified)	4.2
COc1ccc(CCN2C(=O)N(C)C(=O)C23CCN(Cc2cnn(-c4ccc(F)cc4)c2)CC3)cc1	10.7
Oc1c(I)cc(I)c2cccnc12	-76.1*!
COCCO[C@@H]1CCN(Cc2nccs2)[C@@H]1Cc1cccnc1	39.8
COc1ccc2c(c1)NC1(CCN(C(=O)COc3ccc(F)cc3)CC1)c1cccn1-2	59.5
Cc1ccc(C)c(-c2[nH]ncc2CN(C)Cc2ncc[nH]2)c1	-6.6
CC(=O)Nc1ccc(-c2nccn2Cc2cnn(-c3ccccc3)c2)cc1	0.0
O=C(NCCc1csc(-c2ccc(F)cc2)n1)C(=O)Nc1ccccc1	-43.4
Cc1nn(C(C)C)cc1S(=O)(=O)NCCCn1ccnc1C	3.2
O=C(CN1CCN(CC2CC2)C(CCO)C1)NC1CCCCCCC1 (stereo unspecified)	-0.9
Cc1nn(-c2ccc(F)cc2)c(C)c1CNC(=O)COc1ccc2c(c1)OCO2	41.0
COCc1cc(CN2CCCN(c3ccccc3)CC2)ccc1OC	11.2
COc1ccc2[nH]c(C(=O)NC(C)c3ccc4c(c3)CCCO4)c(NC(C)=O)c2c1 (stereo unspecified)	14.9
CCCN1C(=O)CCc2cc(NS(=O)(=O)c3ccc(CC)cc3)ccc21	-81.6*
SMILES	Tgondii IFNg
COCCN1C(=O)CCc2cc(NS(=O)(=O)c3ccc(C)cc3)ccc21	39.4
COc1ccccc1NC(=O)Nc1ccc(-c2nc(-c3cc(C)ccc3C)co2)cc1	-35.8
c1ccc2oc(CN3CCCn4cncc4C3)cc2c1	-24.8
CCOc1ccccc1CNc1nc(-c2nnc(-c3ccc(OC)cc3)o2)nc2ccccc12	-13.1
Cc1cccc(CN2CCN(Cc3ccc(N(C)C)nc3)CC2)c1	-0.9
O=C(O)c1cccc(CC2CCN(C(=O)C3CCOC3)CC2)c1 (stereo unspecified)	7.5
Cn1ncc(SCC(=O)O)c(Cl)c1=O	73.1
O=C(NCc1cccc(F)c1)c1nc(CS(=O)(=O)c2ccc(Cl)cc2)no1	-86.9*
CCOc1ncccc1-c1cnc(-n2cnnc2)c(C)c1	13.8
O=C(C1CCOCC1)N1CC[C@@H](O)[C@@H]1Cc1ccncc1	-48.2
O=S(=O)(Nc1ccc(C2=NCCO2)cc1)c1ccc(Cl)cc1	-18.0
O=C(CN1C(=O)CCc2cc(S(=O)(=O)N3CCOCC3)ccc21)NC1CCCc2ccccc21 (stereo unspecified)	3.2
O=C1CCc2cc(NC(=O)C3CCC3)ccc2N1	3.9
C=CC(=O)Nc1cc2c(Nc3ccc(F)c(Cl)c3)ncnc2cc1C#CC(C)(C)N1CCN(C)CC1	-71.8*
O=C(Nc1cc(C(F)(F)F)cc(C(F)(F)F)c1)Nc1sccc1Cl	-95.4*
CC1=NN(C2CCS(=O)(=O)C2)C(=O)C1(Sc1ccccc1)Sc1ccccc1 (stereo unspecified)	-93.0*
CCCC(C(=O)N1CCN(c2nc(C)cnc2C)CC1)n1cccc1 (stereo unspecified)	-1.1
CCn1ncnc1CN1CCC(c2nn(C)c(=O)n2-c2ccccc2)CC1	-74.4*
CN(C)C(=O)N1CCC(c2nnc3ccc(C(=O)C4CCC4)cn23)C1 (stereo unspecified)	8.6
Cc1cc(C)c(N2C(=O)C3C(c4ccccc4)C=CC(c4ccccc4)C3C2=O)c(C)c1 (stereo unspecified)	-98.8*
O=C(c1cc2n(n1)CCN(Cc1ccc3nonc3c1)C2)N1CCCC1	-3.0
CC(C)(C)C(=O)Nc1ccc(-c2nc(-c3ccccc3)co2)cc1	209.6
